Screening results as filed in PubChem.
In the library only some 1.2% were active in any assay of this set; here they are far more common.
GSH fluor: compound fluoresces at 488/530 nm on GSH beads | GSH beads flow cytometry, compound fluorescence 488/530 nm; stronger effect = higher value | fluorescence (KMESF) at 10 µM | actives 0.25% (n = 190,000) | AID 1776; in the data active means fluorescence above about 89;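 further: glutathione beads carrying GST-tagged Bcl family fusion proteins plus one bare bead set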
Avidin bead fluor: compound fluoresces at 488/530 nm on avidin beads; actives 0.38% (n = 220,000); fluorescence (KMESF) at 10 µM; compound fluorescence 488/530 nm, flow cytometry; stronger effect = higher value; in the data active means fluorescence above about 47
RGS16-Gao HTS: regulators of human RGS16-Galphao interaction; actives 0.38% (n = 220,000); bead-based flow cytometry RGS16-Galphao binding, fluorescence; actives lie on both sides; O15492+P09471; binding response (% of control), % at 10 µM;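 further: Galphao activated by GDP with aluminum fluoride before binding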
RGS4-Gao reg: modulates binding of RGS4 to human Galphao; Multiplexed bead flow cytometry; actives lie on both sides; AID 1415; binding response (% of control), % at 10 µM; P09471; actives 0.33% (n = 220,000); in the data active means binding response below about 49% or above about 150%; inactive means in between;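 further: fluorescent Galphao activated with aluminum fluoride binding bead-coupled RGS4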
RGS8-Gao: human RGS8-Galphao interaction regulation | P09471 | actives 0.34% (n = 220,000) | response (percent of control binding), % at 10 µM | multiplexed bead flow cytometry, RGS8-Galphao binding; actives lie on both sides; in the data active means response below about 60% or above about 140%; inactive means in between;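 further: Galphao activated as the GDP aluminium fluoride complex binding bead-coupled RGS8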
RGS7-Gao reg: regulators of human RGS7-Galphao interaction; P09471; actives 0.35% (n = 220,000); binding response (% of control), % at 10 µM; AID 1439; Multiplexed bead flow cytometry, RGS7-Galphao binding; actives lie on both sides; in the data active means binding response below about 49% or above about 150%; inconclusive means no clear call, values can overlap the other calls; inactive means in between;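 further: fluorescent Galphao held in activated GDP-AlF4 state binding bead-coupled RGS7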
RGS-Gao: modulates binding between human RGS4 and Galphao; shares compounds with RGS16-Gao HTS; multiplexed bead flow cytometry, RGS–Galpha-o binding; actives 99% (n = 1,600); RGS4–Galpha-o binding response, % at 10 µM;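 further: fluorescently labeled Galpha-o bound to GDP with aluminium fluoride binding biotinylated RGS beads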
Avidin counter: interferes with biotinylated probe binding to avidin beads; streptavidin beads, fluorescein-biotin binding, flow cytometry; shares compounds with RGS16-Gao HTS; inhibition, % at 10 µM; 1,700 tested, under 10 active; AID 1783;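 active means inhibition above 50%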;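 further: median green fluorescence of gated singlet beads compared with DMSO control wells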
RGS8-Gao single: RGS8-Galphao interaction regulation, single point confirmation. shares compounds with RGS16-Gao HTS. bead-based flow cytometry RGS8-Galphao binding, fluorescence; actives lie on both sides. binding response (% of control), % at 10 µM. actives 3% (n = 1,700). AID 1836; in the data active means binding response below about 72% or above about 130%; inactive means in between;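 further: Galphao activated as GDP AlF4 complex before binding bead RGS8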
RGS7-Gao single: RGS7-Galphao interaction regulation, single point confirmation. bead-based flow cytometry RGS7-Galphao binding; actives lie on both sides. shares compounds with RGS16-Gao HTS. response (percent of control binding), % at 10 µM. actives 7.8% (n = 1,700); in the data active means response below about 75% or above about 130%; inactive means in between;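 further: fluorescent Galphao activated with GDP and aluminum fluoride binding bead-coupled RGS7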
RGS16-Gao single: RGS16-Galphao interaction regulation, single point confirmation. shares compounds with RGS16-Gao HTS. actives 4% (n = 1,700). bead-based flow cytometry, RGS16-Galphao binding; actives lie on both sides. response (% of control binding), % at 10 µM. AID 1838; in the data active means response below about 74% or above about 130%; inactive means in between;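 further: Galphao activated as the GDP aluminium fluoride complex binding bead-coupled RGS16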
RGS4-Gao confirm: RGS4-Galphao interaction regulation, single point confirmation; shares compounds with RGS16-Gao HTS; actives 4% (n = 1,700); AID 1840; binding response (% of control), % at 10 µM; RGS4-Galphao binding, multiplexed bead flow cytometry; actives lie on both sides; in the data active means binding response below about 74% or above about 130%; inactive means in between
RGS19-Gao conf: confirmation of regulators of human RGS19-Galphao interaction. shares compounds with RGS16-Gao HTS. bead-based flow cytometry RGS19-Galphao binding; actives lie on both sides. response (percent of control binding), % at 10 µM. actives 5% (n = 1,700); in the data active means response below about 50% or above about 160%; inactive means in between
Target sequence (P09471 whole entry, looked up): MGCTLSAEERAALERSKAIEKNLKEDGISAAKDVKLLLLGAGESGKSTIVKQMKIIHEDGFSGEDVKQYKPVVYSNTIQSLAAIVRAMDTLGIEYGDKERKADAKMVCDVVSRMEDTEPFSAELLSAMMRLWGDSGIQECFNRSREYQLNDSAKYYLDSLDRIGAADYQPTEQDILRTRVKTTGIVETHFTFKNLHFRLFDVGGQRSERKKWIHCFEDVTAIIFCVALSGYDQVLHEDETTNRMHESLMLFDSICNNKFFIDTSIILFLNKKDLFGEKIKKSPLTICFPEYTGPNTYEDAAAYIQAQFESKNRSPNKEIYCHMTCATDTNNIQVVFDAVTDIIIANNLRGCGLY
Target sequence (P49795 whole entry, looked up): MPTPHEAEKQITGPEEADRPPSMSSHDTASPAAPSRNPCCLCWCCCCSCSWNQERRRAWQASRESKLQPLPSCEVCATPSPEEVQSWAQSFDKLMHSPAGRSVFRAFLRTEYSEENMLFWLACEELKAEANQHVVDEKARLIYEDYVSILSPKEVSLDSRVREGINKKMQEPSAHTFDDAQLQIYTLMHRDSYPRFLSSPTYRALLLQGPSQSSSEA
Of the large screens only hits and unclear results are named; the others gave an inactive call (follow-up assays come after a bar, where shown); [ ] = dose if it differs, or a comment. Unless noted, how the calls were made is not given here.

c1ccc(Oc2cc(-c3ccccc3)nc(-c3ccccc3)n2)cc1	RGS16-Gao HTS 19, RGS4-Gao reg 27, RGS8-Gao 39, RGS7-Gao reg 18 | Avidin counter inactive | RGS8-Gao single inactive | RGS7-Gao single inactive | RGS16-Gao single inactive | RGS4-Gao confirm inactive | RGS19-Gao conf inactive
CCOC(=O)Nc1ccc2c(c1)OCO2	none
CC(C)c1ccc(C(=O)N2CCN(c3cnn(C)c(=O)c3Cl)CC2)cc1	none
S=C1NCN(Cc2cccnc2)CN1c1cccc2ccccc12	RGS4-Gao reg 26, RGS8-Gao 44, RGS7-Gao reg inconclusive (no result: GSH fluor) | Avidin counter inactive | RGS8-Gao single inactive | RGS7-Gao single inactive | RGS16-Gao single inactive | RGS4-Gao confirm inactive | RGS19-Gao conf inactive
CCCc1cc(=O)[nH]c(SCC(=O)Nc2cc(C)on2)n1	none
COc1ccc2c(c1)CCC(C)N2C(=O)C(=O)c1c[nH]c2ccccc12 (stereo not drawn)	RGS7-Gao reg inconclusive (no result: GSH fluor)
COc1ccc(S(=O)(=O)N(C)c2c(C)n(C)n(-c3ccccc3)c2=O)cc1OC	Avidin bead fluor 107, RGS7-Gao reg 203[activator] | RGS-Gao 119 | Avidin counter inactive | RGS8-Gao single inactive | RGS7-Gao single 67 | RGS16-Gao single 74 | RGS4-Gao confirm 71 | RGS19-Gao conf 50
COc1ccc(C(=O)C[n+]2ccc3c(c2)nc(-c2cc(OC)c(OC)cc2OC)n3C)cc1	RGS16-Gao HTS 18 | RGS-Gao 75 | Avidin counter inactive | RGS8-Gao single inactive | RGS7-Gao single inactive | RGS16-Gao single inactive | RGS4-Gao confirm inactive | RGS19-Gao conf inactive
COc1ccc([N+](=O)[O-])cc1NC(=O)Cc1ccc(C)cc1	RGS16-Gao HTS -0.2 | RGS-Gao 84 | Avidin counter inactive | RGS8-Gao single inactive | RGS7-Gao single inactive | RGS16-Gao single inactive | RGS4-Gao confirm inactive | RGS19-Gao conf inactive
C=CCn1c(SCC(=O)c2[nH]c(C)c(C(=O)OCC)c2C)nc2scc(-c3ccc(OC)c(OC)c3)c2c1=O	RGS16-Gao HTS 191[activator], RGS4-Gao reg 168[activator] | Avidin counter inactive | RGS8-Gao single inactive | RGS7-Gao single inactive | RGS16-Gao single inactive | RGS4-Gao confirm inactive | RGS19-Gao conf inactive
NC(=O)[C@@H]1CCCCNc2c(I)cc([N+](=O)[O-])cc2C(=O)N[C@@H](CCC(=O)O)C(=O)N[C@@H](CO)C(=O)N1	none
CCC1S/C(=N/N=C/c2ccco2)N(Cc2ccccc2)C1=O (stereo not drawn)	none (no result: GSH fluor, Avidin bead fluor, RGS16-Gao HTS, RGS4-Gao reg, RGS8-Gao, RGS7-Gao reg) | Avidin counter inactive | RGS8-Gao single inactive | RGS7-Gao single inactive | RGS16-Gao single inactive | RGS4-Gao confirm inactive | RGS19-Gao conf inactive
NNC(=O)c1ncoc1-c1ccc(Cl)cc1	RGS7-Gao reg inconclusive (no result: GSH fluor)
CCCCC(=O)NS(=O)(=O)c1ccc(N=NN(CC)CC)cc1	none
